Records with an inconclusive call do not appear. The source made the active and inactive calls. Rule for the calls, unless noted: active = hit-call score of the fitted dose curve at least 0.9, where 1 is the maximum; inconclusive = response in the unintended direction; inactive = score below 0.9.
Assays:
[1] = biological target: Glucocorticoid receptor (Homo sapiens) (UniProt P04150); test: NVS_NR_hGR: NovaScreen (NVS) Nuclear Receptor Binding Assay for human Glucocorticoid Receptor (GR) (AID 2283363);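 for AC50: activity is loss of specific radioligand binding signal relative to DMSO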
Procedure, shortened: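 Compounds first tested in duplicate at 25 uM, actives followed up in concentration series. Binding to extracted GR protein measured as competitive radioligand displacement, filter scintillation read 16 h post-dosing, normalised to DMSO.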

[2] = biological target: human Norepinephrine Transporter (NET), SLC6A2 (gene 6530) (UniProt P23975); test: NVS_TR_hNET: NovaScreen (NVS) Transporter Assay for human Norepinephrine Transporter (NET) (AID 2283377);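 note: cell-free membrane protein extracted from CHO cells expressing human NET; displacement of radioligand from human NET seen as loss of scintillation signal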
Procedure, shortened: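 Single-concentration duplicate screen at 25 uM, then concentration-response for actives; displacement of specific radioligand from human NET in CHO membrane extracts, filter-based scintillation detection at 1 h relative to DMSO.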

[3] = biological target: Nuclear receptor subfamily 1 group I member 2 (Homo sapiens) (UniProt O75469); test: NVS_NR_hPXR: NovaScreen (NVS) Nuclear Receptor Binding Assay for human Pregnane X Receptor (PXR) (AID 2283365);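 note: a drop in FRET signal versus DMSO baseline means the compound binds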
Procedure, shortened: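 Human PXR binding measured by TR-FRET in a cell-free format, 2 h exposure. Single-concentration duplicates at 25 uM preceded concentration-response retests of actives; endpoint fitted positively relative to DMSO, loss of signal indicating binding.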

[4] = biological target: Estrogen receptor beta (Homo sapiens) (UniProt Q92731); test: OT_ER_ERbERb_1440: Odyssey Thera (OT) 24-hour HEK293T Protein-Complementation Assay for Estrogen Receptor-beta/-beta Homodimer (AID 2283380);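 note: fluorescence gain from ER beta LBD homodimer complementation read by laser scanning cytometry; scored as signal increase over DMSO baseline for both agonists and antagonists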
Procedure, shortened: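 Fluorescence increase, nuclear for agonists or whole-cell for antagonists, relative to DMSO vehicle, quantified by laser scanning cytometer after fixation and Draq5 staining. Readout from 24 h treatment of HEK293T cells carrying complementation-paired ER beta LBD (aa 310-547).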

[5] = biological target: Estrogen receptor (Homo sapiens) (UniProt P03372); test: OT_ERa_GFPERaERE_0480: Odyssey Thera (OT) 8-hour HeLa Transcription Induction Assay for Estrogen Receptor (AID 2283381; active = hit-call score of the fitted dose curve at least 0.9, where 1 is the maximum; inactive = score below 0.9)
Procedure, shortened: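 Human cervical HeLa cells were treated for 8 hours, after which ERE-driven GFP induction was measured by fluorescence microscopy; increases over DMSO baseline defined activity.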

[6] = biological target: Estrogen receptor (Homo sapiens) (UniProt P03372); test: OT_ERa_GFPERaERE_0120: Odyssey Thera (OT) 2-hour HeLa Transcription Induction Assay for Estrogen Receptor (AID 2283382)
Procedure, shortened: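 Cells (human cervical HeLa) receive compound, incubate 2 hours, then are imaged for fluorescent reporter induction. Images are quantified by high content analysis, and activity is fitted as gain of signal against DMSO.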

[7] = biological target: Peroxisome proliferator-activated receptor gamma (Homo sapiens) (UniProt P37231); test: OT_PPARg_PPARgSRC1_0480: Odyssey Thera (OT) 8-hour Protein-Complementation Assay for Peroxisome Proliferator-activated Receptor Gamma / SRC-1 Co-activator (AID 2283387);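 note: nuclear to cytoplasmic split Venus YFP fluorescence ratio reporting PPARg SRC-1 interaction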
Procedure, shortened: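 Protein-fragment complementation of split Venus YFP reports PPARg/SRC-1 interaction in HEK293T (transfected 48 h before treatment), exposed 8 h. Readout: N/C fluorescence ratio at 488 nm from imaging, Draq5 for segmentation, positive fit relative to DMSO.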

[8] = biological target: Retinoic acid receptor alpha (Homo sapiens) (UniProt P10276); test: NVS_NR_hRARa_Agonist: NovaScreen (NVS) Nuclear Receptor Binding Assay for human Retinoic Acid Alpha Receptor Agonism (RAR) (AID 2283361)
Procedure, shortened: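 Agonist-mode TR-FRET binding format using extracted protein, measured at 2 h post-dosing. Initial duplicate single-point screen at 25 uM preceded concentration series for actives; activity was normalized to DMSO baseline.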

[9] = biological target: human Thyroid Receptor Alpha (TRa), THRA (gene 7067) (UniProt P10827); test: NVS_NR_hTRa_Antagonist: NovaScreen (NVS) Nuclear Receptor Binding Assay for human Thyroid Receptor Alpha Antagonism (TRa) (AID 2283362);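 note: activity is loss of signal relative to DMSO baseline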
Procedure, shortened: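 Actives from a duplicate 25 uM single-point screen were retested in concentration series. The cell-free antagonist-format binding assay was read by AlphaLISA chemiluminescence at 1 h, scored as signal loss relative to DMSO.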

[10] = biological target: Retinoic acid receptor RXR-alpha (Homo sapiens) (UniProt P19793); test: OT_NURR1_NURR1RXRa_0480: Odyssey Thera (OT) 8-hour HEK293T Protein Complementation Assay for Nurr1/retinoid X receptor (RXR) (AID 2283385)
Procedure, shortened: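 Interaction of bait and prey reconstitutes a functional reporter, whose fluorescence was measured in HEK293T cells dosed with compound for 8 hours. Signal gain relative to DMSO defined the single endpoint.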

[11] = biological target: Peroxisome proliferator-activated receptor gamma (Homo sapiens) (UniProt P37231); test: OT_PPARg_PPARgSRC1_1440: Odyssey Thera (OT) 24-hour Protein-Complementation Assay for Peroxisome Proliferator-activated Receptor Gamma/ SRC-1 Co-activator (AID 2283388);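 note: nuclear to cytoplasmic ratio of reconstituted Venus YFP fluorescence in fixed imaged cells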
Procedure, shortened: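 Readout is the 488 nm N/C fluorescence ratio from fixed, Draq5-stained HEK293T cells after 24 h compound exposure. Cells carried transiently transfected PPARg and SRC-1 fused to Venus fragments, transfected 48 h before treatment.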

[12] = biological target: mouse Estrogen Receptor alpha (Era), Esr1 (gene 13982) (UniProt P19785); test: NVS_NR_mERa: NovaScreen (NVS) Nuclear Receptor Binding Assay for mouse Estrogen Receptor alpha (Era) (AID 2283378);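 note: hit means loss of bound radioligand signal relative to DMSO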
Procedure, shortened: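 Filter radiodetection of radioligand displacement from extracted receptor protein, measured 18 h post-dose. Single 25 uM concentration in duplicate initially, with concentration-series follow-up. Binding loss fitted relative to DMSO.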

[13] = biological target: Bile acid receptor (Homo sapiens) (UniProt Q96RI1); test: OT_FXR_FXRSRC1_0480: Odyssey Thera (OT) 8-hour HEK293T Protein-Complementation Assay for Farnesoid X receptor/SRC-1 Co-activator (AID 2283383)
Procedure, shortened: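 PCA, HEK293T, 8 h compound exposure; FXR–SRC-1 binding reconstitutes split reporter; fluorescence intensity; positive-direction fit vs DMSO.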

[14] = biological target: Retinoic acid receptor RXR-alpha (Homo sapiens) (UniProt P19793); test: OT_NURR1_NURR1RXRa_1440: Odyssey Thera (OT) 24-hour HEK293T Protein Complementation Assay for Nurr1/retinoid X receptor (RXR) (AID 2283386)
Procedure, shortened: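 Steps: fragment-tagged Nurr1 and RXRα expressed in HEK293T; compounds added; after 24 h, complemented reporter quantified by fluorescence intensity; signal increase over DMSO fitted as the single endpoint.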

[15] = biological target: Agonist Androgen Response Element (ARE), AR (gene 367) (UniProt P10275); test: OT_AR_ARELUC_AG_1440: Odyssey Thera (OT) 24-hour CHO-K1 Luciferase Assay for Agonist Androgen Response Element (ARE) (AID 2283379)
Procedure, shortened: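 Readout: luciferase bioluminescence from CHO-K1 ARE-luc cells, measured 24 h post-dosing; agonism = increased mean luminescence vs DMSO controls, fitted in positive direction.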

Sequence of Bile acid receptor (Homo sapiens) (Q96RI1 whole entry, looked up): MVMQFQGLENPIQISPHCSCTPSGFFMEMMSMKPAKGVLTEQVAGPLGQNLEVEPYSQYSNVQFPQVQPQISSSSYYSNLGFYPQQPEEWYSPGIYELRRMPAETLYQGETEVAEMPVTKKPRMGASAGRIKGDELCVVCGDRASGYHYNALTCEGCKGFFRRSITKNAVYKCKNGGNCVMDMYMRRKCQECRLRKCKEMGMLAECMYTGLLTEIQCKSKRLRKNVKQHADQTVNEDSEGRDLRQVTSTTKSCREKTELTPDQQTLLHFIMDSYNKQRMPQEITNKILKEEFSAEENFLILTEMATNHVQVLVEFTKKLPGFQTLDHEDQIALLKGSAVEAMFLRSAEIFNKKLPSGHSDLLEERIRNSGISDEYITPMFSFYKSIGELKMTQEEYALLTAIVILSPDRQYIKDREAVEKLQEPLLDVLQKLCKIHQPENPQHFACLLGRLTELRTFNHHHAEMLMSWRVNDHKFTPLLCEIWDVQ
Sequence of Glucocorticoid receptor (Homo sapiens) (P04150 whole entry, looked up): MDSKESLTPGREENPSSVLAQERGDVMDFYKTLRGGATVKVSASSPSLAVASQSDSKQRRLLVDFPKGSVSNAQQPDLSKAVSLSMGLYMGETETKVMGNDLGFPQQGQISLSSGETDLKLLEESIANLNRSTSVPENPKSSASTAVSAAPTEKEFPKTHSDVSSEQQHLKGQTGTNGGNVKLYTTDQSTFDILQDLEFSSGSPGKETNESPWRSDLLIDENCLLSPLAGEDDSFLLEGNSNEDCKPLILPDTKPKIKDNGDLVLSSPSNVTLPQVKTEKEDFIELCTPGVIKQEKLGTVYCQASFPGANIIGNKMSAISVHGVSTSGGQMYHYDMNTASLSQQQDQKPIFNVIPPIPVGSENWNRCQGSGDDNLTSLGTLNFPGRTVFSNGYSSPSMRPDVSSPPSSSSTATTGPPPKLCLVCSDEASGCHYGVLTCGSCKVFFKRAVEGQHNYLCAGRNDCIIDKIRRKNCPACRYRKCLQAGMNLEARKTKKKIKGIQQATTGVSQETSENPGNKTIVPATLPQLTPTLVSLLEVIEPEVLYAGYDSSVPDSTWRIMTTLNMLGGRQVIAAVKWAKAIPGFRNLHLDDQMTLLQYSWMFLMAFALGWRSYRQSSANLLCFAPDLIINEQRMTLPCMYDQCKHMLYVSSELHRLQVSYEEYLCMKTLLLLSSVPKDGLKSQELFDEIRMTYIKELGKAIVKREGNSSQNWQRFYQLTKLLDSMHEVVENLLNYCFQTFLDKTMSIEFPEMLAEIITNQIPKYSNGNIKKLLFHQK
Sequence of human Thyroid Receptor Alpha (TRa), THRA (gene 7067) (P10827 whole entry, looked up): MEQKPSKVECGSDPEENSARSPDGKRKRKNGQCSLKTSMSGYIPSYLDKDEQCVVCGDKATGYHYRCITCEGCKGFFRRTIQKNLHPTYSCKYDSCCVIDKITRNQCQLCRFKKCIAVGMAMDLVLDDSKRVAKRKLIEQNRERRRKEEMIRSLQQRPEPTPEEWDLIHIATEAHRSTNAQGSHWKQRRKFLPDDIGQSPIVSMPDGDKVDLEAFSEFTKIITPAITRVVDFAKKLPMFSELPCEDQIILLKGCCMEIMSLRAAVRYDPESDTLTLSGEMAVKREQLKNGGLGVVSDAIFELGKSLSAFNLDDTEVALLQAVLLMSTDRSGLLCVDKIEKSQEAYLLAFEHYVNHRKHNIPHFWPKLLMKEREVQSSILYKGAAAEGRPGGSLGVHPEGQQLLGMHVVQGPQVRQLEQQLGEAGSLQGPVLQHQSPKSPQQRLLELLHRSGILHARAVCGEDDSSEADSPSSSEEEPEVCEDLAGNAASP
Sequence of mouse Estrogen Receptor alpha (Era), Esr1 (gene 13982) (P19785 whole entry, looked up): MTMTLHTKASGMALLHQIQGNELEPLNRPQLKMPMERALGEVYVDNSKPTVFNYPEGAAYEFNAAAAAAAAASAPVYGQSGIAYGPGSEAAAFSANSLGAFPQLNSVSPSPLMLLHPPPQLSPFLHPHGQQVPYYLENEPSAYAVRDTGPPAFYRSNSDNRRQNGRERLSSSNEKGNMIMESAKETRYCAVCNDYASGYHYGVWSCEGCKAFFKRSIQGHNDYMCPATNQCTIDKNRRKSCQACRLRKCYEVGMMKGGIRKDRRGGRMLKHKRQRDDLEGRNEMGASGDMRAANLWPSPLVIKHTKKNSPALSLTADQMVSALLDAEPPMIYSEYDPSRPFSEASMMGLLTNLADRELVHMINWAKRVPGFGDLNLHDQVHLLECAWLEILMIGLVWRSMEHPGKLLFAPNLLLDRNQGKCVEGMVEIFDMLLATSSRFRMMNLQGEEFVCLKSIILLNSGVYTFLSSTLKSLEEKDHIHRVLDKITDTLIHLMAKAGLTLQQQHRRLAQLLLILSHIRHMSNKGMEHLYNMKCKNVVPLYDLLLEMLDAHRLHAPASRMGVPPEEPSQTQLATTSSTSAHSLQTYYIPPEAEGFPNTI
Sequence of Retinoic acid receptor RXR-alpha (Homo sapiens) (P19793 whole entry, looked up, the tested form may be a part): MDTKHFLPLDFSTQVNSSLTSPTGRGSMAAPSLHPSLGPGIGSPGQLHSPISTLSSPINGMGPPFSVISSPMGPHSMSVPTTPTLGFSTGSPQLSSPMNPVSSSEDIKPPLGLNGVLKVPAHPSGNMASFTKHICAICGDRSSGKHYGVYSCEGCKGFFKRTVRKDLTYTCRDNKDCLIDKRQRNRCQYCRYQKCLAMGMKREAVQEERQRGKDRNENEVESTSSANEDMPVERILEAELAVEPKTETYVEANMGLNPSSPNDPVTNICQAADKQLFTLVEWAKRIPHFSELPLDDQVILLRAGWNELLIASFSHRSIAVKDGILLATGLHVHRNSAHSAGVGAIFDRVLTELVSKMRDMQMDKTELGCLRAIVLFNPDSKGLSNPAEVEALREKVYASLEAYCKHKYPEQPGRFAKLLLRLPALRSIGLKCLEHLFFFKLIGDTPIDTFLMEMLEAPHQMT
Sequence of Estrogen receptor beta (Homo sapiens) (Q92731 whole entry, looked up, the tested form may be a part): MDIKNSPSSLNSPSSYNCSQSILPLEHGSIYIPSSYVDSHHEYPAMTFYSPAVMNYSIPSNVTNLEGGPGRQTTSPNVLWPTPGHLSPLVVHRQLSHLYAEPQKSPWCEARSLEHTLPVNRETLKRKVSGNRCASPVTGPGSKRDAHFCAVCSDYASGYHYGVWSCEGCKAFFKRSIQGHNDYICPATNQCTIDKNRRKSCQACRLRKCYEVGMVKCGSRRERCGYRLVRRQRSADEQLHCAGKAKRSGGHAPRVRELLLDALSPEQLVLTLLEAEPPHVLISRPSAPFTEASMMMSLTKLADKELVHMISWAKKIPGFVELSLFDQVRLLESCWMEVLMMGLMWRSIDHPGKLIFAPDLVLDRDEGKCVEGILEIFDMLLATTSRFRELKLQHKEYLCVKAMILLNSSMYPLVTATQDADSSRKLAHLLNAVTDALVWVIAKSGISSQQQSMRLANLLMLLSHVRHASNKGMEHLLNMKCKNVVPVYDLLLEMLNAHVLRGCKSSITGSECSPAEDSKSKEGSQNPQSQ
Sequence of Peroxisome proliferator-activated receptor gamma (Homo sapiens) (P37231 whole entry, looked up, the tested form may be a part): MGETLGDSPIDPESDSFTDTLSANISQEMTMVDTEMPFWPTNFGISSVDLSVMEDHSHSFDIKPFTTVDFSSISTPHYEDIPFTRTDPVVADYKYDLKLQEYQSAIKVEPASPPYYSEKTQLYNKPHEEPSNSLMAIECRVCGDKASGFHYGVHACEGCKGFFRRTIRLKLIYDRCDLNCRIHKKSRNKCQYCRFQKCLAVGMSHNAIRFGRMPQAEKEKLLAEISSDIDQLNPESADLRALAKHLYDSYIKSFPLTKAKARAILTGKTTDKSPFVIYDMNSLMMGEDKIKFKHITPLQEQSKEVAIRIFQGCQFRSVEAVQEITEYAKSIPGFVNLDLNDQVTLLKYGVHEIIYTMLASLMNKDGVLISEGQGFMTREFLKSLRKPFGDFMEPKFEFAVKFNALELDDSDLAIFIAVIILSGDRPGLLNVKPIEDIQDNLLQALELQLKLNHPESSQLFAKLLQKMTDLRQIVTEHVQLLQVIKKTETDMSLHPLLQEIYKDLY
Sequence of Nuclear receptor subfamily 1 group I member 2 (Homo sapiens) (O75469 whole entry, looked up): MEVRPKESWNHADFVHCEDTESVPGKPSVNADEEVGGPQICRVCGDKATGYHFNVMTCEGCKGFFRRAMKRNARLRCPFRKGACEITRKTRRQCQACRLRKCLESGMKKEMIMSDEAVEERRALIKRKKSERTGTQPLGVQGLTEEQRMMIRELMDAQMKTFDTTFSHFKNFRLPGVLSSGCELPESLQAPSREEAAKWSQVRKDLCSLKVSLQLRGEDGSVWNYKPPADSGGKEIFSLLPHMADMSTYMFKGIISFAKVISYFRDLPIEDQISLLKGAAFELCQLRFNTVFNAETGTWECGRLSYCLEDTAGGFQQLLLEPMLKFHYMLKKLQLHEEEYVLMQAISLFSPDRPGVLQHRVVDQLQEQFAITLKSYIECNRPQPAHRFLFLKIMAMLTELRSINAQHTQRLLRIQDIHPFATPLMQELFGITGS
Sequence of Estrogen receptor (Homo sapiens) (P03372 whole entry, looked up): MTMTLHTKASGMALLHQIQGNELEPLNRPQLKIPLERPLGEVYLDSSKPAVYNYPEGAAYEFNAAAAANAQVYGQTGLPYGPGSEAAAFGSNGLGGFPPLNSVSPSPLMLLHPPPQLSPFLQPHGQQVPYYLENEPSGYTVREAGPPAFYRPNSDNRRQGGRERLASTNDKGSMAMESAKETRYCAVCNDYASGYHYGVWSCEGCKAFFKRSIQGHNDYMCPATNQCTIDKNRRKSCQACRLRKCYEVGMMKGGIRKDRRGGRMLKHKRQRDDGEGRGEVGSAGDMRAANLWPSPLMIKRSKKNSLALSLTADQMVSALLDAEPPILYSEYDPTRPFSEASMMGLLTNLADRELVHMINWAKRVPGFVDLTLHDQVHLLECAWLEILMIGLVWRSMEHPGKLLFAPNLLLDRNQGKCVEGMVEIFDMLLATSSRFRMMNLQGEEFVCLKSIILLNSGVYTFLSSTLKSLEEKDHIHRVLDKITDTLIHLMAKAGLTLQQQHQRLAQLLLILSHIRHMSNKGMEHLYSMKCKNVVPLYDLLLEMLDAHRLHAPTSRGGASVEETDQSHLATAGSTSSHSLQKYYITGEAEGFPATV

CC/C=C\C/C=C\C/C=C\CCCCCCCC(=O)OC
AC50 [1]: 8.39 µM (active)
AC50 [2]: 11.1 µM (active)

CC(C)c1cc(C(C)C)cc(C(C)C)c1
outcome [3]: inactive
outcome [4]: inactive
outcome [5]: inactive
outcome [6]: inactive
outcome [7]: inactive

CN(C)c1ccc2nc3ccc(=[N+](C)C)cc-3sc2c1
AC50 [8]: 32.7 µM (active)
AC50 [9]: 7.57 µM (active)
AC50 [4]: 14.7 µM (active)
AC50 [5]: 40.6 µM (active)
AC50 [6]: 28.2 µM (active)
AC50 [10]: 26.3 µM (active)
AC50 [7]: 31.1 µM (active)
outcome [11]: inactive

CCCCC/C=C\C/C=C\CCCCCCCC(=O)O
outcome [9]: inactive
AC50 [3]: 4.88 µM (active)
AC50 [12]: 35.8 µM (active)
outcome [5]: inactive
outcome [6]: inactive
outcome [13]: inactive
outcome [10]: inactive
AC50 [7]: 12.7 µM (active)

CCCCCCOc1ccc(N)cc1
outcome [1]: inactive
outcome [3]: inactive
outcome [6]: inactive
outcome [13]: inactive
outcome [10]: inactive
outcome [7]: inactive

O=S(=O)(O)c1ccc(N=Nc2c(O)ccc3ccccc23)cc1
AC50 [8]: 31.9 µM (active)
AC50 [9]: 17.1 µM (active)
AC50 [1]: 17.2 µM (active)
outcome [4]: inactive
outcome [6]: inactive
outcome [10]: inactive
outcome [7]: inactive

CC(C)COC(=O)CC(C(=O)OCC(C)C)S(=O)(=O)O (stereo not drawn)
AC50 [3]: 25 µM (active)
outcome [4]: inactive
outcome [5]: inactive
outcome [6]: inactive
outcome [7]: inactive
outcome [11]: inactive

O=C(Nc1ccccc1)c1cc(Cl)ccc1O
outcome [3]: inactive
AC50 [4]: 33.9 µM (active)
outcome [5]: inactive
outcome [6]: inactive
outcome [13]: inactive
outcome [10]: inactive
outcome [7]: inactive
outcome [11]: inactive

CCCCCCCCCCCCCCCCCCOS(=O)(=O)O
AC50 [3]: 5.5 µM (active)
outcome [12]: inactive
AC50 [4]: 12.6 µM (active)
outcome [6]: inactive
outcome [13]: inactive
outcome [14]: inactive
outcome [7]: inactive
outcome [11]: inactive

CCc1cccc(C)c1N
outcome [3]: inactive
outcome [15]: inactive
outcome [5]: inactive
outcome [6]: inactive
outcome [10]: inactive
outcome [7]: inactive

C=C1C[C@H]2[C@@H]3C=C(C)C4=CC(=O)CC[C@]4(C)[C@H]3CC[C@]2(C)[C@@]1(OC(C)=O)C(C)=O
AC50 [1]: 0.00144 µM (active)
AC50 [3]: 4.1 µM (active)
AC50 [12]: 29.2 µM (active)
AC50 [15]: 0.0079 µM (active)
outcome [4]: inactive
outcome [5]: inactive
outcome [6]: inactive
AC50 [10]: 27.5 µM (active)
outcome [7]: inactive
outcome [11]: inactive

CC(CCC(=O)O)(c1ccc(O)cc1)c1ccc(O)cc1
outcome [3]: inactive
AC50 [12]: 6.23 µM (active)
AC50 [4]: 52.3 µM (active)
AC50 [6]: 35.7 µM (active)
outcome [13]: inactive
outcome [10]: inactive
outcome [14]: inactive
outcome [7]: inactive
outcome [11]: inactive
